The whole screen tested about 5,500 compounds, of which about 2,000 (36%) were called active. Inconclusive results (about 18%) are left out. Cut-off read from the data, not from the text of the source: active = normalized growth mostly below about 0.91 (no sharp cut-off); inconclusive = no clear call, values can overlap the other calls; inactive = mostly above about 0.92. The list shows a part of the results.
Test: chemical genetic growth profiling, strain panel (AID 1159580);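 note: tested at 20 µM; growth read once vehicle control cultures reached saturation at 30 °C; 1 = growth at the plate median or of vehicle wells; lower values mean less growth of the strain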
Conditions: S. cerevisiae deletion strains, growth OD
[1] = locus YAR019C, strain CDC15, hits give low values
[2] = locus YBL105C, strain PKC1, hits give low values
[3] = locus YBR135W, strain CKS1, hits give low values
[4] = locus YBR136W, strain MEC1, hits give low values
[5] = locus YBR160W, strain CDC28, hits give low values
[6] = locus YDL017W, strain CDC7, hits give low values
[7] = locus YDL028C, strain MPS1, hits give low values
[8] = locus YDL101C, strain DUN1, hits give low values
[9] = locus YDL108W, strain KIN28, hits give low values
[10] = locus YDL132W, strain cdc53, hits give low values
[11] = locus YDL214C, strain PRR2, hits give low values
[12] = locus YDR052C, strain DBF4, hits give low values
[13] = locus YDR054C, strain cdc34, hits give low values
[14] = locus YDR226W, strain ADK1, hits give low values
[15] = locus YDR477W, strain SNF1, hits give low values
[16] = locus YER123W, strain YCK3, hits give low values
[17] = locus YER133W, strain GLC7, hits give low values
[18] = locus YFL009W, strain cdc4, hits give low values
[19] = locus YFL029C, strain CAK1, hits give low values
[20] = locus YFR003C, strain YPI1, hits give low values
[21] = locus YFR019W, strain FAB1, hits give low values
[22] = locus YFR028C, strain CDC14, hits give low values
[23] = locus YGR040W, strain KSS1, hits give low values
[24] = locus YGR052W, strain FMP48, hits give low values
[25] = locus YGR092W, strain DBF2, hits give low values
[26] = locus YHR030C, strain SLT2, hits give low values
[27] = locus YHR079C, strain IRE1, hits give low values
[28] = locus YHR082C, strain KSP1, hits give low values
[29] = locus YHR205W, strain SCH9, hits give low values
[30] = locus YIL147C, strain SLN1, hits give low values
[31] = locus YJL095W, strain BCK1, hits give low values
[32] = locus YJL128C, strain PBS2, hits give low values
[33] = locus YJL157C, strain FAR1, hits give low values
[34] = locus YJR016C, strain ILV3, hits give low values
[35] = locus YJR066W, strain TOR1 (second series), hits give low values
[36] = locus YJR066W, strain TOR1, hits give low values
[37] = locus YKL048C, strain ELM1, hits give low values
[38] = locus YKL067W, strain YNK1, hits give low values
[39] = locus YKL101W, strain HSL1, hits give low values
[40] = locus YKL193C, strain SDS22, hits give low values
[41] = locus YKL203C, strain TOR2, hits give low values
[42] = locus YLR113W, strain HOG1, hits give low values
[43] = locus YLR133W, strain CKI1, hits give low values
[44] = locus YLR403W, strain SFP1, hits give low values
[45] = locus YML070W, strain DAK1, hits give low values
[46] = locus YMR001C, strain CDC5, hits give low values
[47] = locus YMR205C, strain PFK2 (second series), hits give low values
[48] = locus YMR277W, strain FCP1, hits give low values
[49] = locus YNL006W, strain LST8, hits give low values
[50] = locus YNL020C, strain ARK1, hits give low values
[51] = locus YNL161W, strain CBK1, hits give low values
[52] = locus YNL183C, strain NPR1, hits give low values
[53] = locus YNL207W, strain RIO2, hits give low values
[54] = locus YNL222W, strain SSU72, hits give low values
[55] = locus YNL307C, strain MCK1 (second series), hits give low values
[56] = locus YOL078W, strain AVO1, hits give low values
[57] = locus YOL136C, strain PFK27, hits give low values
[58] = locus YOR061W, strain CKA2, hits give low values
[59] = locus YOR119C, strain RIO1, hits give low values
[60] = locus YOR231W, strain MKK1, hits give low values
[61] = locus YOR329C, strain SCD5, hits give low values
[62] = locus YPL031C, strain PHO85, hits give low values
[63] = locus YPL153C, strain RAD53, hits give low values
[64] = locus YPL204W, strain HRR25, hits give low values
[65] = locus YPL209C, strain IPL1, hits give low values
[66] = locus YPL256C, strain CLN2, hits give low values
[67] = locus YPR025C, strain CCL1, hits give low values
[68] = locus YPR106W, strain ISR1, hits give low values
[69] = locus YPR111W, strain DBF20, hits give low values
[70] = strain NNK1, hits give low values
[71] = strain TSCII, hits give low values

Measured: normalized growth

FC(F)(F)c1cccc(NC(=S)Nc2ccccc2)c1
inactive: [1] 0.983 | [2] 0.98 | [3] 0.975 | [4] 0.979 | [5] 0.981 | [6] 0.987 | [7] 0.98 | [8] 0.989 | [9] 0.978 | [10] 0.966 | [11] 0.949 | [12] 0.996 | [13] 0.982 | [14] 0.98 | [15] 0.954 | [16] 0.96 | [17] 0.958 | [18] 0.973 | [19] 0.983 | [20] 0.982 | [21] 0.962 | [22] 0.967 | [23] 0.941 | [24] 0.974 | [25] 0.883 | [26] 1 | [27] 1.04 | [28] 1 | [29] 0.951 | [30] 0.977 | [31] 0.882 | [32] 0.959 | [33] 0.941 | [34] 0.968 | [35] 0.897 | [36] 0.989 | [37] 1 | [38] 0.961 | [39] 0.955 | [40] 0.973 | [41] 0.995 | [42] 0.962 | [43] 0.947 | [44] 0.899 | [45] 0.966 | [46] 0.98 | [47] 0.991 | [48] 0.97 | [49] 0.985 | [50] 0.974 | [51] 0.981 | [52] 1 | [53] 0.967 | [54] 0.981 | [55] 0.896 | [56] 0.967 | [57] 0.95 | [58] 0.952 | [59] 1.02 | [60] 0.95 | [61] 0.989 | [62] 0.952 | [63] 0.954 | [64] 0.934 | [65] 0.978 | [66] 1.1 | [67] 0.982 | [68] 0.987 | [69] 0.969 | [70] 0.982 | [71] 0.975

CC(C)(C)C(=O)NC(=S)Nc1cccc(C(F)(F)F)c1
active: locus YAL013W, strain DEP1, hits give low values 0.925 | locus YDL134C, strain PPH21, hits give low values 0.804 | [26] 0.527 | locus YLR039C, strain RIC1, hits give low values 0.401 | locus YLR085C, strain ARP6, hits give low values 0.397 | locus YLR262C, strain YPT6, hits give low values 0.474 | locus YML094W, strain GIM5, hits give low values 0.846 | locus YNL298W, strain CLA4 (second series), hits give low values 0.676 | locus YNR030W, strain Alg12, hits give low values 0.722 | locus YOL006C, strain TOP1, hits give low values 0.238 | locus YPL055C, strain LGE1, hits give low values 0.785 | locus YPL241C, strain CIN2, hits give low values 0.755 | locus YPR135W, strain CTF4, hits give low values 0.569
inactive: locus YBR229C, strain ROT2, hits give low values 0.989 | [8] 0.984 | locus YDR150W, strain NUM1, hits give low values 0.91 | locus YEL061C, strain CIN8, hits give low values 0.944 | locus YGR078C, strain PAC10, hits give low values 0.959 | locus YGR229C, strain SMI1, hits give low values 0.959 | locus YHR087W, strain rtc3, hits give low values 0.99 | locus YJL187C, strain SWE1, hits give low values 0.987 | locus YJR043C, strain POL32, hits give low values 0.957 | locus YJR075W, strain HOC1, hits give low values 0.977 | locus YLR058C, strain SHM2 (second series), hits give low values 0.966 | locus YMR219W, strain ESC1, hits give low values 0.978 | locus YMR263W, strain SAP30, hits give low values 0.953 | locus YNL153C, strain GIM3, hits give low values 0.955 | locus YNL322C, strain KRE1, hits give low values 0.984

O=C(NC(=S)Nc1cccc(C(F)(F)F)c1)c1ccc2nonc2c1
inactive: [1] 0.956 | [2] 0.968 | [3] 0.93 | [4] 0.952 | [5] 0.96 | [6] 0.96 | [7] 0.952 | [8] 0.957 | [9] 0.957 | [10] 0.967 | [11] 0.973 | [12] 0.978 | [13] 0.94 | [14] 0.957 | [15] 0.896 | [16] 0.971 | [17] 0.95 | [18] 0.944 | [19] 0.961 | [20] 0.96 | [21] 1 | [22] 0.944 | [23] 0.907 | [24] 1.04 | [25] 0.989 | [27] 0.949 | [28] 0.912 | [29] 0.907 | [30] 0.952 | [31] 0.778 | [32] 0.978 | [33] 0.974 | [34] 0.93 | [35] 0.938 | [36] 0.838 | [37] 0.968 | [38] 0.979 | [39] 0.956 | [40] 0.953 | [41] 0.972 | [43] 0.966 | [44] 0.968 | [45] 0.953 | [46] 0.957 | [47] 0.959 | [48] 0.953 | [49] 0.961 | [50] 0.962 | [51] 0.954 | [52] 0.852 | [53] 0.962 | [54] 0.947 | [55] 0.974 | [56] 0.953 | [57] 0.991 | [58] 0.967 | [59] 1.02 | [60] 0.863 | [61] 0.969 | [62] 0.912 | [63] 0.905 | [64] 0.936 | [65] 0.945 | [67] 0.951 | [68] 0.973 | [69] 0.936 | [70] 0.954 | [71] 0.939
active: [26] 0.774 | [42] 0.713 | [66] 0.831
